Measurements published in PubChem BioAssay (NCI).
Compounds without any hit were thinned out: in the full panel of roughly 79,000, 15% have a hit. Active and inactive are the calls of the source. No stated cut-off is given here; in the data, active means growth inhibition above about 70%; inactive means the rest.

Columns and labels:
[1] = NCI Yeast Anticancer Drug Screen. Data for the rad52 strain (AID 147);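 further: 0% = growth of vehicle-treated control cultures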; settings: S. cerevisiae rad52 mutant growth inhibition, hits give high values
Method in brief: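 The repair-mutant yeast strain was incubated with compounds, then growth was read and inhibition derived relative to vehicle.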

[2] = NCI Yeast Anticancer Drug Screen. Data for the wt1 strain (AID 149);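 further: 0% = growth of vehicle-treated wt1 cultures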; settings: S. cerevisiae wt1 strain (SPY 50644) growth inhibition, hits give high values
Method in brief: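 wt1 yeast, compound-treated; % growth inhibition vs vehicle control.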

[3] = NCI Yeast Anticancer Drug Screen. Data for the rad50EPP+ strain (AID 151);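 further: 0% = growth of vehicle-treated control cultures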; settings: S. cerevisiae rad50 mutant strain, hits give high values
Method in brief: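 Vehicle-normalised growth inhibition; rad50EPP+ yeast strain, altered in DNA damage repair, compound-treated.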

[4] = NCI Yeast Anticancer Drug Screen. Data for the mgt1 strain (AID 153); settings: S. cerevisiae mgt1 mutant growth inhibition, hits give high values
Method in brief: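 Vehicle-normalized growth inhibition is determined in mgt1 yeast, a strain selected for a defined alteration in DNA repair or cell cycle control.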

[5] = NCI Yeast Anticancer Drug Screen. Data for the rad50 strain (AID 155);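 further: 0% = growth of vehicle-only cultures of the same strain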; settings: S. cerevisiae rad50 strain growth inhibition, hits give high values
Method in brief: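 Genetically altered yeast (DNA repair pathway); compound treatment; growth inhibition vs vehicle ctrl.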

[6] = NCI Yeast Anticancer Drug Screen. Data for the mec2-1 strain (AID 157); settings: S. cerevisiae mec2-1 strain, hits give high values
Method in brief: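 Mutant yeast (mec2-1) grown with compound; growth inhibition relative to vehicle control reported.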

[7] = NCI Yeast Anticancer Drug Screen. Data for the rad14 strain (AID 159);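 further: 0% = growth of vehicle-treated control cultures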; settings: S. cerevisiae rad14 strain growth inhibition, hits give high values
Method in brief: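 Test compounds were applied to a repair-deficient yeast strain. Its growth was then compared with that of cultures given vehicle alone, and inhibition was expressed relative to those controls.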

[8] = NCI Yeast Anticancer Drug Screen. Data for the sgs1 mgt1 strain (AID 161);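 further: 0% = growth of cultures given vehicle only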; settings: S. cerevisiae sgs1 mgt1 strain, hits give high values
Method in brief: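 Percent growth inhibition was derived by comparing compound-exposed mutant yeast with vehicle-exposed cultures. The strain carries alterations in DNA damage repair.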

[9] = NCI Yeast Anticancer Drug Screen. Data for the CLN2oe strain (AID 163);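 further: 0% = growth of vehicle-only control cultures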; settings: S. cerevisiae CLN2oe strain, hits give high values
Method in brief: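 Compounds are applied to yeast harbouring a defined cell-cycle control change; reduced growth compared with vehicle-treated controls gives the value.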

[10] = NCI Yeast Anticancer Drug Screen. Data for the cln2 rad14 strain (AID 165);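 further: 0% = growth equal to vehicle treated cultures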; settings: S. cerevisiae cln2 rad14 strain, hits give high values
Method in brief: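 Readout is yeast growth inhibition versus vehicle-treated controls, using a strain with cln2 and rad14 alterations exposed to compound.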

[11] = NCI Yeast Anticancer Drug Screen. Data for the bub3 strain (AID 167); settings: S. cerevisiae bub3 mutant strain, hits give high values
Method in brief: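 Yeast carrying a defined mutation is treated with each compound, and growth is compared with that of vehicle-exposed cells to give inhibition.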

[12] = NCI Yeast Anticancer Drug Screen. Data for the wt2 strain (AID 169);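 further: 0% = growth of vehicle-treated yeast cultures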; settings: S. cerevisiae wt2 strain growth inhibition, hits give high values
Method in brief: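 Against vehicle-treated controls, the growth of yeast exposed to each compound was compared, and the inhibition was recorded.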

[13] = NCI Yeast Anticancer Drug Screen. Data for the mlh1 strain (AID 171);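 further: 0% = growth of vehicle-treated control cultures of the same strain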; settings: S. cerevisiae mlh1 strain growth inhibition, hits give high values
Method in brief: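 Measured: yeast growth. Reference: vehicle-treated controls. Organism: strain with a defined alteration affecting DNA damage repair or cell cycle control, treated with compound.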

[14] = NCI Yeast Anticancer Drug Screen. Data for the sgs1 strain (AID 173);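 further: 0% = growth of vehicle-only control cultures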; settings: S. cerevisiae sgs1 mutant, hits give high values
Method in brief: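 Each compound was added to cultures of the altered yeast strain. Growth was recorded, and inhibition was derived by comparison with vehicle controls.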

[15] = NCI Yeast Anticancer Drug Screen. Data for the mlh1 rad18 strain (AID 175); settings: S. cerevisiae mlh1 rad18 strain growth inhibition, hits give high values
Method in brief: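 Genetically defined yeast (DNA repair-deficient) exposed to compounds; growth inhibition determined relative to vehicle.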

[16] = NCI Yeast Anticancer Drug Screen. Data for the rad18 strain (AID 177); settings: S. cerevisiae rad18 mutant growth inhibition, hits give high values
Method in brief: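 Vehicle-treated cultures served as the baseline for scoring compound-induced growth inhibition in DNA-repair-mutant yeast.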

[17] = at 5.0 µM (retest, dose inferred, filed as 0.5)
[18] = at 50.0 µM (retest, dose inferred, filed as 5.0)

Measured: growth inhibition

CC1OC(O[C@H]2/C=C/C=C/C=C/C=C/C=C/C=C/C=C/[C@H](C)[C@@H](O)[C@@H](C)[C@H](C)OC(=O)C[C@H](O)C[C@H](O)CC[C@@H](O)[C@H](O)C[C@H](O)C[C@]3(O)C[C@H](O)[C@@H](C(=O)O)[C@H](C2)O3)C(O)C(N)C1O (stereo partly specified)
active: [1]; at 11.0 µM 98% | [1]; at 33.0 µM 98% | [1]; at 100.0 µM 98% | [2]; at 11.0 µM 98% | [2]; at 33.0 µM 98% | [2]; at 100.0 µM 98% | [3]; at 3.7 µM 97% | [3]; at 11.0 µM 99% | [3]; at 33.0 µM 99% | [3]; at 100.0 µM 98% | [4]; at 11.0 µM 98% | [4]; at 33.0 µM 99% | [4]; at 100.0 µM 98% | [5]; at 11.0 µM 98% | [5]; at 33.0 µM 98% | [5]; [18] 99% | [5]; at 50.0 µM 99.1% | [5]; at 100.0 µM 97% | [6]; at 11.0 µM 98% | [6]; at 33.0 µM 98% | [6]; [18] 99% | [6]; at 50.0 µM 99.4% | [6]; at 100.0 µM 98% | [7]; at 11.0 µM 95% | [7]; at 33.0 µM 97% | [7]; at 100.0 µM 98% | [8]; [18] 99% | [8]; at 50.0 µM 99.2% | [9]; at 11.0 µM 98% | [9]; at 33.0 µM 98% | [9]; at 100.0 µM 98% | [10]; [18] 99% | [10]; at 50.0 µM 99.1% | [11]; at 11.0 µM 98% | [11]; at 33.0 µM 98% | [11]; [18] 99% | [11]; at 50.0 µM 98.8% | [11]; at 100.0 µM 98% | [12]; at 11.0 µM 96% | [12]; at 33.0 µM 98% | [12]; at 100.0 µM 98% | [13]; at 3.7 µM 78% | [13]; at 11.0 µM 98% | [13]; at 33.0 µM 98% | [13]; at 100.0 µM 98% | [14]; at 11.0 µM 99% | [14]; at 33.0 µM 99% | [14]; at 100.0 µM 99% | [15]; [18] 99% | [15]; at 50.0 µM 98.7% | [16]; at 11.0 µM 97% | [16]; at 33.0 µM 98% | [16]; at 100.0 µM 97%
inactive: [1]; at 1.2 µM 2% | [1]; at 3.7 µM 45% | [2]; at 1.2 µM 2% | [2]; at 3.7 µM 13% | [3]; at 1.2 µM 25% | [4]; at 1.2 µM 17% | [4]; at 3.7 µM 57% | [5]; at 1.2 µM 19% | [5]; at 3.7 µM 61% | [5]; [17] 18% | [6]; at 1.2 µM -2% | [6]; at 3.7 µM 28% | [6]; [17] 32% | [7]; at 1.2 µM 2% | [7]; at 3.7 µM 23% | [8]; [17] 25% | [9]; at 1.2 µM 2% | [9]; at 3.7 µM 23% | [10]; [17] 50% | [11]; at 1.2 µM -19% | [11]; at 3.7 µM 19% | [11]; [17] 14% | [12]; at 1.2 µM -65% | [12]; at 3.7 µM -3% | [13]; at 1.2 µM 7% | [14]; at 1.2 µM 10% | [14]; at 3.7 µM 50% | [15]; [17] 47% | [16]; at 1.2 µM -20% | [16]; at 3.7 µM 35%

OCC(CO)C(c1cccc2ccccc12)c1cccc2ccccc12
inactive: [1]; at 1.2 µM 3% | [1]; at 3.7 µM 42% | [2]; at 1.2 µM -5% | [2]; at 3.7 µM 1% | [3]; at 1.2 µM 0% | [3]; at 3.7 µM 3% | [3]; at 11.0 µM 10% | [3]; at 33.0 µM 13% | [3]; at 100.0 µM -2% | [4]; at 1.2 µM -1% | [4]; at 3.7 µM 9% | [5]; at 1.2 µM 4% | [5]; at 3.7 µM 40% | [5]; [17] 19% | [6]; at 1.2 µM -1% | [6]; at 3.7 µM 21% | [6]; [17] 4% | [7]; at 1.2 µM 0% | [7]; at 3.7 µM 20% | [8]; [17] 6% | [9]; at 1.2 µM -2% | [9]; at 3.7 µM 28% | [10]; [17] 2% | [11]; at 1.2 µM -1% | [11]; at 3.7 µM 9% | [11]; [17] -1% | [12]; at 1.2 µM -4% | [12]; at 3.7 µM 3% | [13]; at 1.2 µM 0% | [13]; at 3.7 µM 11% | [14]; at 1.2 µM 1% | [14]; at 3.7 µM 15% | [15]; [17] 7% | [16]; at 1.2 µM 7% | [16]; at 3.7 µM 53%
active: [1]; at 11.0 µM 98% | [1]; at 33.0 µM 98% | [1]; at 100.0 µM 88% | [2]; at 11.0 µM 98% | [2]; at 33.0 µM 99% | [2]; at 100.0 µM 94% | [4]; at 11.0 µM 98% | [4]; at 33.0 µM 99% | [4]; at 100.0 µM 93% | [5]; at 11.0 µM 98% | [5]; at 33.0 µM 98% | [5]; [18] 99% | [5]; at 50.0 µM 99.3% | [5]; at 100.0 µM 88% | [6]; at 11.0 µM 98% | [6]; at 33.0 µM 99% | [6]; [18] 99% | [6]; at 50.0 µM 99.2% | [6]; at 100.0 µM 92% | [7]; at 11.0 µM 99% | [7]; at 33.0 µM 99% | [7]; at 100.0 µM 90% | [8]; [18] 100% | [8]; at 50.0 µM 99.2% | [9]; at 11.0 µM 99% | [9]; at 33.0 µM 99% | [9]; at 100.0 µM 88% | [10]; [18] 97% | [10]; at 50.0 µM 99.2% | [11]; at 11.0 µM 98% | [11]; at 33.0 µM 99% | [11]; [18] 99% | [11]; at 50.0 µM 99.3% | [11]; at 100.0 µM 89% | [12]; at 11.0 µM 98% | [12]; at 33.0 µM 99% | [12]; at 100.0 µM 90% | [13]; at 11.0 µM 99% | [13]; at 33.0 µM 99% | [13]; at 100.0 µM 92% | [14]; at 11.0 µM 98% | [14]; at 33.0 µM 99% | [14]; at 100.0 µM 93% | [15]; [18] 99% | [15]; at 50.0 µM 98.7% | [16]; at 11.0 µM 98% | [16]; at 33.0 µM 99% | [16]; at 100.0 µM 88%
